This is a sample that favours compounds with a hit; in the whole collection about 6.2% have one here.
FMDV inh = blocks foot and mouth disease virus. FMDV antiviral cell-based qHTS. Potency, µM (top dose mostly 57.9 µM), most hits filed as inhibitors. 410,000 tested, 1.2% active. AID 1159524; calls by dose curve; tested in HEK293T cells; also: read-out not given here; nearly all actives have a fitted effect of over 45% in size
Lassa entry inh = Lassa virus entry inhibition; Potency, µM (highest dose often 37.9 µM), actives largely listed as inhibitors; 300,000 tested, 1.2% active; AID 540256; Lassa virus pseudotype entry inhibition, cell reporter; calls by dose curve; tested in HEK293 cells; also: nearly all actives have a fitted effect of over 50% in size
MARV entry inh = Marburg virus entry inhibition; Marburg virus pseudotyped entry inhibition, cell reporter; Potency, µM (top dose mostly 37.8 µM), most hits filed as inhibitors; 300,000 tested, 1.8% active; AID 540276; calls by dose curve; tested in HEK293 cells
HCMV antiviral = human cytomegalovirus inhibition; HFF cells, HCMV-luciferase reporter, 72 h; hits give low values; activity change, negative = inhibition, % at 57.5 µM; 410,000 tested, 4.5% active; AID 1259415; in the data active = activity change below about -60%; inconclusive = no clear call, values can overlap the other calls; inactive = above about -39%
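Two-dose cell screen: HFF monolayers treated with compounds and infected with luciferase-expressing HCMV at 1 PFU/cell, 72 h at 37C, then lysed for luciferase measurement.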
Each line names hits and unclear results; the compound was inactive in the other large screens.

CCCCCCN(C(=O)CCl)c1ccccc1	FMDV inh 20µM, HCMV antiviral -99.5 (no result: Lassa entry inh, MARV entry inh)
CC1CCN(C(=O)CSc2nnc(Cc3cc(=O)[nH]c(=O)[nH]3)n2-c2ccc(Cl)cc2)CC1	none
Fc1ccc(C(CCNCc2cccs2)c2ccco2)cc1 (stereo not given)	MARV entry inh 7.94µM
O=C(CNC(=O)c1ccco1)N/N=C/c1ccc(O)cc1O	none (no result: Lassa entry inh, MARV entry inh)
O=C(NCCc1ccccc1)c1ccc2c(c1)OCCO2	FMDV inh 1.78µM, Lassa entry inh 0.355µM, MARV entry inh 0.447µM, HCMV antiviral -79.1
CC1=C(C(=O)OC2CCCC2)C(c2c(F)cccc2Cl)CC(=O)N1 (stereo not given)	FMDV inh inconclusive, HCMV antiviral inconclusive
CCc1cc2c3c(c1)C1(C(=O)N3C(C)(C)C=C2C)C(C#N)=C(N)Oc2[nH]c(=O)[nH]c(=O)c21 (stereo not given)	Lassa entry inh inconclusive, MARV entry inh inconclusive, HCMV antiviral -74.8
S=C(NCCc1ccccc1)Nc1ccc(Nc2ccccc2)cc1	Lassa entry inh inconclusive, MARV entry inh inconclusive
O=c1[nH]nc(SCCS(=O)(=O)c2ccc(F)cc2)n1-c1ccccc1	FMDV inh inconclusive, HCMV antiviral -79
CCOc1ccccc1NC(=O)NCc1ccc2c(c1)CCN2C(=O)c1ccccc1	Lassa entry inh inconclusive, HCMV antiviral -82 (no result: MARV entry inh)
CCOc1cc(/C=C2\SC(=S)N(Nc3ccccc3)C2=O)ccc1O	none
CCC(C)(C)n1nnnc1CN(Cc1ccco1)Cc1cc2cc3c(cc2[nH]c1=O)OCO3	MARV entry inh inconclusive (no result: HCMV antiviral)
Cc1cccc(C(CC(=O)NCCc2ccccc2)c2ccccc2)c1O (stereo not given)	none (no result: Lassa entry inh, MARV entry inh)
O=C(O)CNS(=O)(=O)c1ccc(-c2ccccc2)cc1	none (no result: FMDV inh, Lassa entry inh, HCMV antiviral)
O=C(N/N=C/c1ccc2c(c1)OCO2)c1ccc2c(c1)OCCO2	Lassa entry inh inconclusive, MARV entry inh inconclusive
Cc1ccc(N=c2oc3cc(O)ccc3cc2C(N)=O)cc1	Lassa entry inh inconclusive, MARV entry inh inconclusive, HCMV antiviral -79.9
CS(=O)(=O)N1CCC(C(=O)NCc2ccc(Cl)cc2Cl)CC1	none
CC(O)[C@H](NC(=O)C1(c2ccccc2)CCN(C(=O)OC(C)(C)C)CC1)C(=O)O (stereo not given in full)	none
Cc1ccc(C(=O)Nc2ccc(Cc3ccncc3)cc2)cc1[N+](=O)[O-]	FMDV inh inconclusive, Lassa entry inh inconclusive
N=c1c2c(n(Cc3ccc(F)cc3)c3c1CCC3)CCC2	MARV entry inh inconclusive, HCMV antiviral -100
CCOC(=O)C/C(=N\Nc1ncnc2ccccc12)c1ccccc1	MARV entry inh inconclusive
O=C(NCCc1ccccc1)c1ccc2c(c1)OCCCO2	FMDV inh 1.12µM, Lassa entry inh inconclusive, MARV entry inh inconclusive, HCMV antiviral -92.8
Fc1ccccc1NC(=S)NCCc1ccccc1	MARV entry inh inconclusive
COc1ccc(NC(=O)Cc2c(SC)c3ccccc3n2Cc2ccccc2)cc1	MARV entry inh inconclusive, HCMV antiviral -87
O=C(C1CCC(Cn2c(=S)[nH]c3ccccc3c2=O)CC1)N1CCN(c2ccccc2)CC1 (stereo not given)	MARV entry inh inconclusive, HCMV antiviral inconclusive
CCOC(=O)C1=CC[C@@H](c2cccc(Br)c2)N(S(=O)(=O)c2ccc(F)cc2)[C@H]1c1cccc(Cl)c1	HCMV antiviral -74 (no result: Lassa entry inh, MARV entry inh)
CCOc1ccc2nc(SCC#N)c(C#N)cc2c1	MARV entry inh inconclusive, HCMV antiviral -68
O=C(CSc1nnc(-c2ccc(Cl)cc2)n1-c1ccc(Cl)cc1)N/N=C/c1ccccc1C(=O)O	none (no result: HCMV antiviral)
Cc1ccc(C(CC(=O)Nc2ccc(F)c(Cl)c2)N2Cc3ccccc3C2=O)cc1 (stereo not given)	HCMV antiviral -104.3 (no result: MARV entry inh)
CCOC(=O)C1(C)C=C(Nc2ccc(OC)cc2)C(=O)N1c1ccc(OC)cc1 (stereo not given)	none
COc1ccc(/C=C2/SC(=O)N(CCC(=O)Nc3ccccc3)C2=O)cc1OC	HCMV antiviral -64 (no result: Lassa entry inh)
Fc1ccc(F)c(NC(=S)NCCc2ccccc2)c1	Lassa entry inh inconclusive, MARV entry inh inconclusive, HCMV antiviral -66.1
Cc1ccc(C2c3[nH]c4ccccc4c3C[C@H]3C(=O)N(c4ccccc4C(=O)N4CCC[C@H]4C(=O)O)C(=O)N23)cc1 (stereo not given in full)	none (no result: Lassa entry inh, MARV entry inh)
O=C(c1ccoc1)N1CCN(c2cc(-c3ccco3)nc3cc(-c4ccccc4)nn23)CC1	FMDV inh inconclusive, HCMV antiviral -73.0 (no result: Lassa entry inh, MARV entry inh)
CC(C)(CNC(=S)NCCc1ccccc1)CNC(=S)NCCc1ccccc1	FMDV inh inconclusive, Lassa entry inh inconclusive, MARV entry inh inconclusive, HCMV antiviral -93.4
O=C(CS(=O)(=O)c1cn(Cc2ccc(Cl)cc2)c2ccccc12)N1CCCCC1	none (no result: Lassa entry inh, MARV entry inh)
CCOc1ccc(NC2=C(Cl)C(=O)N(C3CCCCC3)C2=O)cc1	MARV entry inh inconclusive
COCCN(Cc1ccco1)C(=O)C1CCCN(c2ncnc3c2nc2n3CCCCC2)C1 (stereo not given)	Lassa entry inh 11µM, MARV entry inh inconclusive
Cn1cccc1/C=N/n1c(-c2ccccc2)n[nH]c1=S	Lassa entry inh inconclusive, MARV entry inh inconclusive
CC(C)(C)S(=O)N1Cc2ccc(CO)cc2[C@@H]1CCO (stereo not given in full)	FMDV inh 40µM (no result: Lassa entry inh, MARV entry inh)
S=C(Nc1ccccc1Cl)N(CCCN1CCOCC1)Cc1ccccn1	none
COc1ccc(N(CC(=O)N2CCN(c3cccc(C)c3)C(C)C2)S(=O)(=O)c2c(C)n[nH]c2C)cc1 (stereo not given)	Lassa entry inh inconclusive, MARV entry inh inconclusive, HCMV antiviral -77
Cc1ccc(-c2cc(C(=O)O)c3ccccc3n2)s1	none (no result: Lassa entry inh, MARV entry inh)
CCc1ccc(/C=C2\SC(=S)N(CCCC(=O)N(CCO)c3ccccc3)C2=O)cc1	FMDV inh inconclusive, HCMV antiviral -98 (no result: Lassa entry inh, MARV entry inh)
O=c1[nH]c2ccccc2n1C1CCN(C(c2ccccc2)c2nnnn2-c2ccc3c(c2)OCCO3)CC1 (stereo not given)	HCMV antiviral -86.3 (no result: Lassa entry inh, MARV entry inh)
C/C(=N\NC(=S)NCc1ccccc1)c1ccc(C(C)(C)C)cc1	Lassa entry inh 0.46µM, MARV entry inh inconclusive
Cc1ccc(S(=O)(=O)N(CC(=O)N2CCC(C)CC2)Cc2ccccc2F)cc1	Lassa entry inh inconclusive, MARV entry inh inconclusive, HCMV antiviral -63
COc1ccccc1-c1cc2nc(-c3ccccc3)cc(N3CCN(C(=O)c4ccoc4)CC3)n2n1	FMDV inh 7.94µM, HCMV antiviral -102.9 (no result: Lassa entry inh, MARV entry inh)
COc1ccc(N2CCN(C(=O)C3CCC(Cn4c(=S)[nH]c5ccccc5c4=O)CC3)CC2)cc1 (stereo not given)	MARV entry inh 10µM, HCMV antiviral -81
COc1ccc(NC(=S)N(CCN2CCOCC2)Cc2ccccc2F)cc1	Lassa entry inh inconclusive, MARV entry inh inconclusive
O=S(=O)(c1cccs1)N1CCN(c2ccnc3cc(Cl)ccc23)CC1	FMDV inh inconclusive, Lassa entry inh inconclusive, MARV entry inh inconclusive, HCMV antiviral -60
COc1ccccc1C1CCN(C(=O)c2cnn(-c3ccccc3)c2C)CC1	FMDV inh 40µM (no result: Lassa entry inh, MARV entry inh)
CC1CCN(CC(O)COCCOc2ccc(Br)cc2)CC1 (stereo not given)	HCMV antiviral inconclusive
C[C@H](c1ccccc1)N1C[C@@H](COCc2ccccc2)Oc2cc(N3CC[C@H](O)C3)ccc2S1(=O)=O	HCMV antiviral -76.2 (no result: Lassa entry inh, MARV entry inh)
COc1ccccc1CCC(=O)NNC(=O)Cn1nc(C)cc1C	none (no result: Lassa entry inh, MARV entry inh)
Cc1ccc(C)c(S(=O)(=O)NCc2ccc(C(=O)N3CCCCC3C)cc2)c1 (stereo not given)	Lassa entry inh inconclusive
CC(=O)c1cc(-c2ccccc2)n(CCC(=O)NC2CCCCCCC2)c1C	none
CCOc1ccc(-c2cc(N)n(S(=O)(=O)c3ccc(OC)c(OC)c3)n2)cc1	HCMV antiviral -60 (no result: Lassa entry inh)
CNCC(O)Cn1c2c(c3ccccc31)CCCC2 (stereo not given)	MARV entry inh inconclusive
CCN(c1cccc(C(F)(F)F)c1)S(=O)(=O)c1ccc2c(c1)CCN2C(=O)C1CC1	FMDV inh 14µM, Lassa entry inh inconclusive, MARV entry inh inconclusive, HCMV antiviral -82
